Consider 82 compounds from ChEMBL document CHEMBL4513135, “CO-ADD screening of IQOG CSIS (Spain) compounds”.

SMILES strings stand for the structures. Where “and” joins values, the source holds several entries; their conditions need not be identical. Equal entries are not always repeated. Measured potencies and affinities stand elsewhere.

The test system of one assay is Staphylococcus aureus. The note with it: Concentration 32 ug.mL-1, ASSAY_TEST Inhibition of Bacterial Growth, detection method Absorption (OD600), MEDIA CAMHB, plate type 384well, NBS, CORNING #3640, time 18 hr.
In another assay the test system is Escherichia coli. The note with it: Concentration 32 ug.mL-1, ASSAY_TEST Inhibition of Bacterial Growth, detection method Absorption (OD600), MEDIA CAMHB, plate type 384well, NBS, CORNING #3640, time 18 hr.

Take `N#CC1(Br)C(=NBr)Oc2c(ccc3ccccc23)C1c1cccc([N+](=O)[O-])c1` (centres undefined): the Inhibition is listed as 34.66% with Staphylococcus aureus and -14.11% in the assay on Escherichia coli.
In the same order, the values of `COc1ccccc1C1c2ccc3ccccc3c2Oc2nc3c(c(N)c21)CCCC3` (centres undefined) are 0.62% and 3.02%.
Turning to `COc1ccc2c(c1)cc(CNc1ccccc1)n2C`, the Inhibition with Staphylococcus aureus is recorded as 20.09%; with Escherichia coli, -6.35%.
In the same order, the values of `COc1nc(NC(C)=O)c(C#N)c(-c2ccccc2)c1C#N` are 21.1% and -7.58%.
As to `NNC(=O)c1cc2ccccc2n1Cc1ccccc1`, the Inhibition is given as -21.85% with Staphylococcus aureus and -14.39% in the assay with Escherichia coli.
With `CN1C/C(=C\Cl)n2c1c(C#N)c(-c1ccccc1)c(C#N)c2=O`, the figures for the Inhibition with Staphylococcus aureus and with Escherichia coli were 14.24% and -33.76%, respectively.
In the same order, the values of `Cl.Cl.Cn1c(CNc2ccccc2)cc2cc(OCCCC3CCN(Cc4ccccc4)CC3)ccc21` are 21.22% and -8.49%.
In the same order, the values of `Cc1nc(Nc2ccccc2)c2cnn(-c3ccccc3)c2n1` are 6.87% and 6.44%.
For `COc1ccccc1[C@H]1c2c(ccc3ccccc23)O/C(=N\Br)[C@@]1(Br)C#N`, the Inhibition stood at 33.19% in the assay with Staphylococcus aureus and 14.2% with Escherichia coli.
In the same order, the values of `CCOC(=O)c1c(C)[nH]c2ccc(OC)cc12` are -4.64% and 0.02%.
As for `C#CCN(C)Cc1cc2cc(OCCCC3CCN(C(=O)OC(C)(C)C)CC3)ccc2n1C`, the Inhibition was found to be 10.44% with Staphylococcus aureus and 14.28% with Escherichia coli.
In the same order, the values of `N#Cc1cc(C#N)c(N2CCC(Cc3ccccc3)CC2)nc1N` are -2.68% and -8.44%.
Turning to `Br.C#CCNCc1ccccc1`, the values for the Inhibition with Staphylococcus aureus and in the assay on Escherichia coli were 25.93% and 20.8%, respectively.
As for `COC1=C(C#N)CCC(=O)N1`, the Inhibition in the assay on Staphylococcus aureus is given as 33.45%; in the assay on Escherichia coli it was -6.96%.
For `COc1nc(N)c(C#N)cc1C#N`, the Inhibition in the assay with Staphylococcus aureus is reported as 18.25%; in the assay with Escherichia coli, -3.66%.
With `COc1ccc(-c2cc(-c3cc4c(OC)ccc(OC)c4nc3Cl)cc(=O)[nH]2)cc1`, the results for the Inhibition in the assay with Staphylococcus aureus and in the assay on Escherichia coli were 22.4% and -10.79%, respectively.
In the same order, the values of `CCOC(=O)CCc1c[nH]c2ccccc12` are -15.79% and -15.2%.
In the same order, the values of `O=C1SC(SCc2ccccc2)=NC1=Cc1cccc(OCc2ccccc2)c1` are -1.09% and 7.89%.
Consider `N#Cc1c(-c2ccccc2)c2c(ccc3ccccc32)oc1=O`, for which the Inhibition with Staphylococcus aureus is listed as 27.54%; in the assay on Escherichia coli it was 15.75%.
In the same order, the values of `COc1ccc2c(c1)cc(CN)n2C` are 13.26% and 5.66%.
In the case of `COc1cc(C2C(C#N)=C(N)Oc3c2ccc2ccccc32)ccc1O` (centres undefined), the Inhibition in the assay on Staphylococcus aureus is listed as 50.2%; with Escherichia coli, -13.64%.
In the same order, the values of `Cc1ccc(C2c3ccc4ccccc4c3Oc3nc4c(c(N)c32)CCCC4)cc1.Cl` (centres undefined) are -4.06% and 12.44%.
For `COc1nc2nc3c(c(N)c2cc1C#N)CCCC3.Cl`, the values for the Inhibition in the assay on Staphylococcus aureus and with Escherichia coli were 7.17% and -4.74%, respectively.
In the same order, the values of `O=C1NC(=O)C(=Cc2ccccc2)N1` are 16.19% and 11.12%.
For the compound `Cn1ccnc1C1c2ccc3cccnc3c2Oc2nc3c(c(N)c21)CCC3` (centres undefined), the Inhibition with Staphylococcus aureus is recorded as 14.96%; in the assay with Escherichia coli, -15.51%.
Turning to `COc1ccc(C2c3c(ccc4ccccc34)OC(=NBr)C2(Br)C#N)cc1OC` (centres undefined), the Inhibition with Staphylococcus aureus is recorded as 13.88%; in the assay on Escherichia coli it was -20.35%.
In the same order, the values of `N#CC1=C(Cl)Oc2c(ccc3ccccc23)C1c1cccc([N+](=O)[O-])c1` (centres undefined) are 9.83% and -16.88%.
In the case of `COc1ccc(C=C2N=C(SC)N(C)C2=O)cc1`, the Inhibition with Staphylococcus aureus was -4.46%; with Escherichia coli, 0.92%.
As for `COc1cc(C2c3c(nc4c(c3N)CCCC4)Oc3ccc4ccccc4c32)cc(OC)c1OC` (centres undefined), the Inhibition with Staphylococcus aureus was 14.84%; with Escherichia coli, 14.05%.
On to `COc1ccc2c(c1)cc(CN(C)C)n2C`, for which the Inhibition is on record as -0.93% with Staphylococcus aureus and -1.4% in the assay on Escherichia coli.
In the same order, the values of `CC1=C(C(=O)O[C@@H]2C[C@@]3(C)CC[C@H]2C3(C)C)C(c2ccccc2)C(C#N)=C(N)O1` (some centres undefined) are -12.42% and 16.17%.
Turning to `N#CC1(Br)C(=N)Oc2ccc3ccccc3c2C1c1ccccc1` (centres undefined), the Inhibition with Staphylococcus aureus (32 ug/mL) is 27.29% and 36.87%; with Escherichia coli (32 ug/mL), -8.37% and -7.39%.
On to `C#CCN(C)Cc1cc2cc(OCCCC3CCN(Cc4ccc(C#N)cc4)CC3)ccc2n1C`, for which the Inhibition is listed as 8.98% with Staphylococcus aureus and -18.18% with Escherichia coli.
In the case of `CCOC(=O)c1cn(C)c2ccccc12`, the Inhibition in the assay with Staphylococcus aureus is reported as 5.67%; in the assay on Escherichia coli it was 4.13%.
Take `COc1ccc(-c2cc(-c3cc4ccccc4nc3Cl)cc(=O)[nH]2)cc1`: the Inhibition is 22.93% in the assay with Staphylococcus aureus and -12.6% in the assay with Escherichia coli.
In the case of `COc1[nH]c(=O)ccc1C#N`, the Inhibition in the assay with Staphylococcus aureus was 31.13%; in the assay on Escherichia coli it was -5.91%.
In the same order, the values of `Cc1nc2c3cnn(-c4ccccc4)c3nc(C)n2n1` are 14.43% and 10.35%.
In the same order, the values of `CCOC(=O)c1cc(C#N)c(N)nc1C` are 8.2% and -11.35%.
In the same order, the values of `CCOc1nc(N)c(C#N)c(-c2ccccc2)c1C#N` are 44.16% and -9.76%.
On to `N#CC1(Br)C(=NBr)Oc2ccc3ccccc3c2C1c1ccc([N+](=O)[O-])cc1` (centres undefined), for which the Inhibition is given as 17.16% with Staphylococcus aureus and -19.01% in the assay with Escherichia coli.
As for `Cc1nc2c(cc1C#N)c(N)nn2C`, the Inhibition in the assay with Staphylococcus aureus is 30.49%; in the assay on Escherichia coli it was 0.08%.
In the same order, the values of `N#Cc1cccnc1Cl` are 22.89% and -20.17%.
In the same order, the values of `CC1CC(=O)Nc2c1c(Cl)nc1nc3c(c(N)c21)CCCC3` (centres undefined) are 34.68% and -17.09%.
In the same order, the values of `C#CCN(C)Cc1cc2cc(OCCC3CCN(Cc4ccccc4)CC3)ccc2n1C.Cl` are 28.43% and -29.82%.
In the case of `C#CCNc1ccc(Cl)nn1`, the Inhibition is 21.22% in the assay with Staphylococcus aureus and -28.17% in the assay with Escherichia coli.
In the same order, the values of `N#Cc1c(N)nc(N2CCCCC2)c(C#N)c1-c1ccccc1` are 14.68% and -11.69%.
In the same order, the values of `Cc1ccccc1-c1c(C=N)c(N)nc2c1S(=O)(=O)OC2(C)C` are 11.29% and 8.66%.
In the same order, the values of `CS(=O)(=O)O[C@H]1CC[C@H](OS(C)(=O)=O)CC1` are 29.12% and -5.59%.
`Nc1c2c(nc3c1C(c1ccc(O)cc1)c1c(ccc4ccccc14)O3)CCCC2` (centres undefined): the Inhibition turned out to be 9.54% with Staphylococcus aureus and 9.35% in the assay with Escherichia coli.
In the same order, the values of `Cl.NC1(C(=O)O)CC1c1ccccc1` (centres undefined) are 12.81% and 11.66%.
In the case of `CC(=O)C(=Cc1ccccc1)C(=O)O[C@H]1C[C@H](C)CC[C@H]1C(C)C`, the Inhibition is 27.78% in the assay on Staphylococcus aureus and 14.92% with Escherichia coli.
In the same order, the values of `Cc1ccc(C2c3ccc4ccccc4c3Oc3nc4c(c(N)c32)CCCC4)cc1` (centres undefined) are -4.73% and -12.25%.
In the same order, the values of `NNC(=O)C1(NC(=O)c2ccccc2)CC1c1cccc(O)c1` (centres undefined) are 12.61% and 5.57%.
In the same order, the values of `C=CCNc1[nH]c2ccc(O)cc2c1C#N` are 32.95% and -4.66%.
With `CNN=C1N=C(SCc2ccccc2)SC1=O`, the Inhibition in the assay with Staphylococcus aureus stood at 8.05%; in the assay with Escherichia coli, 4.4%.
With `COc1cccc(C2C(C#N)=C(N)Oc3c2ccc2ccccc32)c1` (centres undefined), the Inhibition in the assay with Staphylococcus aureus was 23.52%; with Escherichia coli it was -8.01%.
Take `O=C(O)/C(=C\c1ccccc1)NC(=O)c1ccccc1`: the values for the Inhibition in the assay on Staphylococcus aureus and in the assay on Escherichia coli were 14.68% and 10.16%, respectively.
In the same order, the values of `CC1CN(C)c2c(C#N)c(-c3ccccc3)c(C#N)c(=N)n21` (centres undefined) are 26.27% and -6.63%.
In the same order, the values of `O=C(NNC(Cc1ccccc1)Cc1ccccc1)c1cc2ccccc2[nH]1` are -3.72% and -3.49%.
In the same order, the values of `N#Cc1c(N)nc(N)c(C#N)c1-c1ccccc1` are 24.97% and -10.66%.
As to `CCOc1nc2nc(C)c(C=C3CCN(Cc4ccccc4)CC3)cc2c(-c2ccccc2)c1C#N`, the figures for the Inhibition in the assay on Staphylococcus aureus and with Escherichia coli were 33.88% and -8.83%, respectively.
In the same order, the values of `COC1=C(C#N)CC(C)C(=O)N1` (centres undefined) are 16.96% and -13.94%.
With `CCOC(=O)C1=C(C)NC(N)=C(C#N)C1c1ccc([N+](=O)[O-])cc1` (centres undefined), the Inhibition in the assay on Staphylococcus aureus is recorded as 22.51%; in the assay on Escherichia coli, -7.02%.
Turning to `CCOC(=O)C1=C(C)Oc2nc3c(c(N)c2C1c1ccccc1OC)CCC3` (centres undefined), the Inhibition in the assay on Staphylococcus aureus came to 12.13%; with Escherichia coli, 5.78%.
Regarding `N#C/C(=C\c1ccccc1)C(=O)c1ccccc1`, the Inhibition was found to be 10.5% in the assay on Staphylococcus aureus and 8.34% in the assay on Escherichia coli.
In the same order, the values of `Nc1c2c(nc3c1C(c1ccc([N+](=O)[O-])cc1)c1ccc4ccccc4c1O3)CCCC2` (centres undefined) are -9.37% and -12.22%.
In the same order, the values of `COc1ccc(C2C(C#N)=C(N)Oc3ccc4ccccc4c32)cc1OC` (centres undefined) are 19.72% and -23.42%.
In the same order, the values of `N#Cc1c(N)nc(Cl)c(C#N)c1-c1ccccc1` are 17.3% and 12.56%.
In the case of `COc1ccc(-c2c(C#N)c(=O)oc3c2ccc2ccccc23)cc1`, the Inhibition in the assay with Staphylococcus aureus (32 ug/mL) is 29.57% and 19.64%; with Escherichia coli (32 ug/mL), -26.6% and -23.12%.
Take `N#Cc1cc(C#N)c(NCCCCC2CCN(Cc3ccccc3)CC2)nc1N`: the Inhibition is 36.38% in the assay with Staphylococcus aureus and -9.24% in the assay on Escherichia coli.
Regarding `N#CC1=C(Cl)Oc2c(ccc3ccccc23)C1c1ccc([N+](=O)[O-])cc1` (centres undefined), the Inhibition was 7.21% with Staphylococcus aureus and -24.25% in the assay with Escherichia coli.
In the same order, the values of `COc1ccc(C2c3ccc4ccccc4c3OC(=NBr)C2(Br)C#N)cc1` (centres undefined) are 25.41% and -8.93%.
In the same order, the values of `Cn1c(C(=O)O)cc2ccccc21` are 7.02% and 5.49%.
Take `O=C1OC(c2ccccc2)=NC1=Cc1ccc([N+](=O)[O-])cc1`: the Inhibition in the assay on Staphylococcus aureus is on record as 5.7%; with Escherichia coli, 7.71%.
In the same order, the values of `N#Cc1cccnc1N` are 27.07% and -3.89%.
In the same order, the values of `Cc1ccc(C2c3c(nc4c(c3N)CCCC4)Oc3ccc4ccccc4c32)cc1` (centres undefined) are 10.92% and -5.39%.
On to `COc1ccc(C2C(C#N)=C(N)Oc3c2ccc2ccccc32)c(OC)c1` (centres undefined), for which the Inhibition was 5.1% in the assay with Staphylococcus aureus and 0.79% in the assay with Escherichia coli.
In the same order, the values of `CCOC(=O)C1=C(C)Oc2nc3c(c(N)c2C1c1nccn1C)CCC3` (centres undefined) are 6.58% and -22.18%.
In the same order, the values of `N#CC1(Br)C(=N)Oc2ccc3ccccc3c2C1c1cccc([N+](=O)[O-])c1` (centres undefined) are 22.75% and -22.9%.
In the same order, the values of `O=Cc1c[nH]c2ccccc12` [3-FORMYLINDOLE] are 16.72% and 17.3%.
As to `C#CCNc1ncccn1`, the Inhibition in the assay on Staphylococcus aureus is listed as 40.44%; in the assay with Escherichia coli, -0.02%.
In the same order, the values of `C#CCN(C)c1nc(NCC2CCN(Cc3ccccc3)CC2)c(C#N)c(-c2ccccc2)c1C#N` are 6.97% and -2.4%.

In general, Inhibition refers to the relative decrease from the control value, in per cent.
